Reference: ChEMBL document CHEMBL1961873, “Compounds: GSK PKIS; Assays: Nanosyn kinase panel” (2012)

What was measured:
[1] = biological target: Death-associated protein kinase 1 (Homo sapiens) (UniProt P53355); conditions: at 1 µM;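 also: each value is a mean inhibition figure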
[2] = biological target: T1, Serine/threonine-protein kinase DCLK2 (Homo sapiens) (UniProt Q8N568); conditions: at 0.1 µM
T1 sequence (whole entry): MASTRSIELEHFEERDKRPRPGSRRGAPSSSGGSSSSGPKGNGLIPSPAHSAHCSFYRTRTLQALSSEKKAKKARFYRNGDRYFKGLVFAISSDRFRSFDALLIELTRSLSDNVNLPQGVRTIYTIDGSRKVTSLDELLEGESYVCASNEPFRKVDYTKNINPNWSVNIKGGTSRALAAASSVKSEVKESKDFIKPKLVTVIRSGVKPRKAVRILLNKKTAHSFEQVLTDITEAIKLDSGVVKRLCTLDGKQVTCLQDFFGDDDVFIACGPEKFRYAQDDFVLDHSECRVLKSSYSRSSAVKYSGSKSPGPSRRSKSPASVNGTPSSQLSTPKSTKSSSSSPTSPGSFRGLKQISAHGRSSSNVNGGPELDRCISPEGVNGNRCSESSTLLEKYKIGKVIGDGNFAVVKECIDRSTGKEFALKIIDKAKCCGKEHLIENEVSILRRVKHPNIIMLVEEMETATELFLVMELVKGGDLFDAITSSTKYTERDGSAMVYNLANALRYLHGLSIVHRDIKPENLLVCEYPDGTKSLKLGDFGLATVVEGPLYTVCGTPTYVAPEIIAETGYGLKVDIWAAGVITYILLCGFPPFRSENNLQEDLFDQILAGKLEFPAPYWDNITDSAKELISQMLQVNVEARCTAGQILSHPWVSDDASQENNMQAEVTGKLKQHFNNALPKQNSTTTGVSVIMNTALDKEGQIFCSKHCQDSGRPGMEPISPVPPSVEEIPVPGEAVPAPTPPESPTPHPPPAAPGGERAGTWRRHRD

[3] = biological target: T1, Serine/threonine-protein kinase DCLK2 (Homo sapiens); conditions: at 1 µM
[4] = biological target: MAP kinase-activated protein kinase 2 (Homo sapiens) (UniProt P49137); conditions: at 0.1 µM
MAP kinase-activated protein kinase 2 (Homo sapiens), sequence (P49137 whole entry, looked up): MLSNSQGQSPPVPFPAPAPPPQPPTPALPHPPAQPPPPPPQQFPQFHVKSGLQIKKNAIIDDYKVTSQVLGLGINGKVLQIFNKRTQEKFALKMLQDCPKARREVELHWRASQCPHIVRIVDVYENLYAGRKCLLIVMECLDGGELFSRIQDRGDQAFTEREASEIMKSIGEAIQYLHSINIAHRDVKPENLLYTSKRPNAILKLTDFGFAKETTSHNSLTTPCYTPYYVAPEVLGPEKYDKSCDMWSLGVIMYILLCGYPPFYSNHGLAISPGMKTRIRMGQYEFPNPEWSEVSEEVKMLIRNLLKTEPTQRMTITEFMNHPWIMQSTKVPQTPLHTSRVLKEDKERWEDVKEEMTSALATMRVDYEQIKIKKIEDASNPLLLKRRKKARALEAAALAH

[5] = biological target: MAP kinase-activated protein kinase 2 (Homo sapiens) (UniProt P49137); conditions: at 1 µM
[6] = biological target: MAP kinase-activated protein kinase 3 (Homo sapiens) (UniProt Q16644); conditions: at 0.1 µM
MAP kinase-activated protein kinase 3 (Homo sapiens), sequence (Q16644 whole entry, looked up): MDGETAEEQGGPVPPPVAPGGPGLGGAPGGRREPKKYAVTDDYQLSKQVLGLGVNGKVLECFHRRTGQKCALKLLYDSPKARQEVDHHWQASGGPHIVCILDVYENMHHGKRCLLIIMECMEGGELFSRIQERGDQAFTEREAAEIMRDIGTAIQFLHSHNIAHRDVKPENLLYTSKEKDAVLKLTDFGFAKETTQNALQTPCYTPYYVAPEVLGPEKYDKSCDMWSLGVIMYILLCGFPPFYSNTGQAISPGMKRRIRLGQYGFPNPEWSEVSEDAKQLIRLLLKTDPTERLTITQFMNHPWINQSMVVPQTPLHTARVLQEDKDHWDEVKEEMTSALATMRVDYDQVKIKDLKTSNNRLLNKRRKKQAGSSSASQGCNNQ

[7] = biological target: MAP kinase-activated protein kinase 3 (Homo sapiens) (UniProt Q16644); conditions: at 1 µM
[8] = biological target: Serine/threonine-protein kinase MARK1 (Homo sapiens) (UniProt Q9P0L2); conditions: at 0.1 µM
Serine/threonine-protein kinase MARK1 (Homo sapiens), sequence (Q9P0L2 whole entry, looked up): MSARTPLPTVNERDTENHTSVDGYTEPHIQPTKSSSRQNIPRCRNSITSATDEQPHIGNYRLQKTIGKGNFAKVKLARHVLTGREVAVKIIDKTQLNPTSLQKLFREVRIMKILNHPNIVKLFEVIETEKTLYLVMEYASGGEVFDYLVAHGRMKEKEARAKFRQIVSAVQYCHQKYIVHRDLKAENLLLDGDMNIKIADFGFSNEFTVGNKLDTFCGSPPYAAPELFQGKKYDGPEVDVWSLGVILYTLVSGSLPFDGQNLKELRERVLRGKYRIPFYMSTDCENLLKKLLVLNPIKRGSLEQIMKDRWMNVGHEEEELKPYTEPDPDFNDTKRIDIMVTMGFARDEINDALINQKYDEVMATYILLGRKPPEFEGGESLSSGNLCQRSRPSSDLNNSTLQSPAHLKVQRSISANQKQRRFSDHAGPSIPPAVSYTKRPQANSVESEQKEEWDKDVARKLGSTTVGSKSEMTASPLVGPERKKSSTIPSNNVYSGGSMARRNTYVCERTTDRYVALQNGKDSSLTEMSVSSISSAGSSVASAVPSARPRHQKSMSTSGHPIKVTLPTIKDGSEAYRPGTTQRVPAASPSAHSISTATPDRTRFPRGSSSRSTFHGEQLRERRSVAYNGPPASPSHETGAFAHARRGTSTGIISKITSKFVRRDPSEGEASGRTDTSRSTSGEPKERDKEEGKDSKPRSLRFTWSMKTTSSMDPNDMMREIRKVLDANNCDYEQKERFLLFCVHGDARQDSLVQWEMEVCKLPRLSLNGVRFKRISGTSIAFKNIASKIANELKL

[9] = biological target: Serine/threonine-protein kinase MARK1 (Homo sapiens) (UniProt Q9P0L2); conditions: at 1 µM
[10] = biological target: MAP/microtubule affinity-regulating kinase 3 (Homo sapiens) (UniProt P27448); conditions: at 0.1 µM;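 also: mean percent inhibition of MARK3 kinase activity, measured within the GSK PKIS screening panel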
MAP/microtubule affinity-regulating kinase 3 (Homo sapiens), sequence (P27448 whole entry, looked up): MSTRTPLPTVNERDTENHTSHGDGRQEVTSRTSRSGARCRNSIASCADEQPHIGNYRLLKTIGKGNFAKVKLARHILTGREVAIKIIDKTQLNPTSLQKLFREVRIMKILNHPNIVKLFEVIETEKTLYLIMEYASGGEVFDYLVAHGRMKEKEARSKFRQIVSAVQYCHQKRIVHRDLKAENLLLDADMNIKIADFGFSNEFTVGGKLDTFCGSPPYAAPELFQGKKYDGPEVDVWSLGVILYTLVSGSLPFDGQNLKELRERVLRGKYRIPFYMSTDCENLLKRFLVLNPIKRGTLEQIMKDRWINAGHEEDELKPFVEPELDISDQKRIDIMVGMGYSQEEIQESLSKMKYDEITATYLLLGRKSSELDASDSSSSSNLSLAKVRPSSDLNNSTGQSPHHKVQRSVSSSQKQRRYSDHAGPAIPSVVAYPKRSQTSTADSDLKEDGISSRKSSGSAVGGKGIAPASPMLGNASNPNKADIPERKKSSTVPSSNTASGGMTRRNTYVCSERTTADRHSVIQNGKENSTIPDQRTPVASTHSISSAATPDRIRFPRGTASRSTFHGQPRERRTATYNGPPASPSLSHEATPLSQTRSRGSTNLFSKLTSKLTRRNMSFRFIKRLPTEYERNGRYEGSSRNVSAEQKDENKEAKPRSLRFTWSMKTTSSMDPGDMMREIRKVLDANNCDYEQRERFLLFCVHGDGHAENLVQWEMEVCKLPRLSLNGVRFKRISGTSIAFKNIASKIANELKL

Death-associated protein kinase 1 (Homo sapiens), sequence (P53355 whole entry, looked up): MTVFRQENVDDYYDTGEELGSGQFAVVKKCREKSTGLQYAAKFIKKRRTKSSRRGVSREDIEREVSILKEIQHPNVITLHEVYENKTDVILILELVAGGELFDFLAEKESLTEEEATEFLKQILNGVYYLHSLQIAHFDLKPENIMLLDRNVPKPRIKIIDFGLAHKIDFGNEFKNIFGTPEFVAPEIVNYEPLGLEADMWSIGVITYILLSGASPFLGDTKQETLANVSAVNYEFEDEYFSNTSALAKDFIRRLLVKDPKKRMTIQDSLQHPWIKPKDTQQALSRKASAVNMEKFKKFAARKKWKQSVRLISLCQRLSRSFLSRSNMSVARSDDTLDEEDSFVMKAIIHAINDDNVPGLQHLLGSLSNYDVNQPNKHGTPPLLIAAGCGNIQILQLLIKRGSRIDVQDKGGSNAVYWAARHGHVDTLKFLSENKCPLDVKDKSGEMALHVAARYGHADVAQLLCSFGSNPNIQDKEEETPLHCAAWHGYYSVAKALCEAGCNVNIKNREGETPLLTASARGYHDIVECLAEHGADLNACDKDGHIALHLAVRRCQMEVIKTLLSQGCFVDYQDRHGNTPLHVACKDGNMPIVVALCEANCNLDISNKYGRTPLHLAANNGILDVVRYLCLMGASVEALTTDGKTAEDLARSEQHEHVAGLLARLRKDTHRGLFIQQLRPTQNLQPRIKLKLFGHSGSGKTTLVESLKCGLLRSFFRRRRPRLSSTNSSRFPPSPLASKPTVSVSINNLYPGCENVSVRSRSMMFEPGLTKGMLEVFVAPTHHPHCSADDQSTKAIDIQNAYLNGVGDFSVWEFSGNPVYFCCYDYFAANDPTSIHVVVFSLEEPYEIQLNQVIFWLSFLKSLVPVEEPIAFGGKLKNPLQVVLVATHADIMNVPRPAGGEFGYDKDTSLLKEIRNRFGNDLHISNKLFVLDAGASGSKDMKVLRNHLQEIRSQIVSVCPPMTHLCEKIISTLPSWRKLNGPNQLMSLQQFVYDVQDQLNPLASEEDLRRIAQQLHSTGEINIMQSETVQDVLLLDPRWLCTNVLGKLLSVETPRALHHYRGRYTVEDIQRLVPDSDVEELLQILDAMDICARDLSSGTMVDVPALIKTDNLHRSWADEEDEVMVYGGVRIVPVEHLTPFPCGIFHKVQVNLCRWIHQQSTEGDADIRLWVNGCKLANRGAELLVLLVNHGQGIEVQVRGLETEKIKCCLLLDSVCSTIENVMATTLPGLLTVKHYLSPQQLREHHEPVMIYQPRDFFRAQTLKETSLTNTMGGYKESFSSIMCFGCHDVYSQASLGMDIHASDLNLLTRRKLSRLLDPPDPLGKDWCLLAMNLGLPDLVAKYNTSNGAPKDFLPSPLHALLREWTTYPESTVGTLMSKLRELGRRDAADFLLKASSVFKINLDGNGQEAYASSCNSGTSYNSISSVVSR

Row | Structure (SMILES) | inhibition [1] [%] | inhibition [2] [%] | inhibition [3] [%] | inhibition [4] [%] | inhibition [5] [%] | inhibition [6] [%] | inhibition [7] [%] | inhibition [8] [%] | inhibition [9] [%] | inhibition [10] [%]
1 | Nc1nonc1-c1nc2cnccc2n1C1CCCCC1 | -1.97 | -0.3 | 1.52 | -1.18 | -1.08 | -2.2 | -2.76 | 2.89 | 16.5 | 4.04
2 | Cc1cc(-c2ccco2)cc(C)c1/C=C/c1cncc(-c2nn[nH]n2)c1 | 0.04 | -1.22 | 0.25 | 0.52 | 0.01 | 1.42 | 1.25 | 1.07 | 1.26 | -0.4
3 | Fc1ccc(-c2ncn(C3CCNCC3)c2-c2ccnc(Oc3ccccc3)n2)cc1 | -1.87 | -4.56 | -2.43 | 0.07 | -0.82 | 31.3 | 33.4 | 0.45 | 0.99 | 0.57
4 | CCn1c(-c2nonc2N)nc2c(C#CCN)ncc(OCCCN)c21 | -3.38 | -0.93 | -0.65 | -0.73 | -0.87 | -1.07 | -0.66 | 4.42 | 11 | 6.58
5 | COc1cccc(COc2cc(-n3cnc4ccccc43)sc2C(N)=O)c1 | 1.02 | -0.3 | 0.3 | -0.08 | -1.3 | 2.28 | 3.61 | 0.58 | 1.16 | 2.28
6 | COc1cc(C=NNc2ncnc3c2cnn3Cc2ccccc2)ccc1O | -3.68 | -3.6 | -3.02 | -2.2 | -2.27 | -2.35 | -1.92 | -0.6 | 1.36 | 0.53
7 | NS(=O)(=O)c1ccc(N/C=C2\C(=O)Nc3ccc4ncsc4c32)cc1 | 9.33 | 0.08 | 5.55 | 2.68 | 2.48 | 7.84 | 10.4 | 13.6 | 53.8 | 8.01
8 | CCn1c(-c2nonc2N)nc2c(C#CC(C)(C)O)nc(O[C@@H](CN)c3ccccc3)cc21 | 2.31 | 6.73 | 18.5 | -0.97 | -1 | -3.02 | -0.47 | 77.2 | 93.1 | 83.3
9 | CCn1c(-c2nonc2N)nc2c(C#CC(C)(C)O)ncc(OC[C@@H]3CCCN3)c21 | 0.89 | -1.55 | 2.93 | -0.56 | -0.71 | -0.39 | -0.82 | 13.8 | 61.1 | 14.9
10 | COc1cc2c(cc1Nc1nc(Nc3ccsc3C(N)=O)c3cc[nH]c3n1)N(C(=O)CN(C)C)CCC2 | 4.14 | -2.25 | 0.34 | -0.32 | -2.2 | 6.83 | 6.01 | 2.48 | 5.99 | 2.11
11 | COc1cccc(-n2ncc3c(N/N=C/c4ccncc4)ncnc32)c1 | 4.53 | 2.42 | 1.8 | 2.5 | 1.87 | 3.62 | 4.56 | 4.99 | 9.17 | 5.75
12 | NC(=O)c1sc(-n2cnc3cc(C(F)(F)F)ccc32)cc1OCc1ccccc1Br | 0 | -1.23 | 2.52 | 0.61 | 0.42 | 1.71 | -0.9 | 1.79 | 1.6 | 1.11
13 | CCn1c(-c2nonc2N)nc2c(C#CC(C)(C)O)ncc(OCC3CCNCC3)c21 | 1.75 | -3.05 | -1.26 | 0.79 | 1.63 | 2.86 | 1.31 | 15.5 | 61.3 | 13
14 | NS(=O)(=O)c1ccc(-c2ccc3c(NC(=O)C4CC4)n[nH]c3c2)cc1 | 4.32 | 0.37 | 0.39 | 1.09 | 0.96 | 2.61 | 2.69 | 1.75 | 2.18 | 2.65
